The whole screen tested about 310,000 compounds, of which about 2,200 (0.71%) showed an effect of 50% or more. Effects have a minus sign here. What follows is part of a selection rich in strong results, with near analogues and random picks from the rest.
Biological target: human ether-à-go-go-related gene (hERG) potassium channel (human, UniProt Q12809)
Test: primary screen, population patch clamp on CHO cells stably expressing hERG; higher = less effect of the substance

Sequence of human ether-à-go-go-related gene (hERG) potassium channel (Q12809 whole entry, looked up): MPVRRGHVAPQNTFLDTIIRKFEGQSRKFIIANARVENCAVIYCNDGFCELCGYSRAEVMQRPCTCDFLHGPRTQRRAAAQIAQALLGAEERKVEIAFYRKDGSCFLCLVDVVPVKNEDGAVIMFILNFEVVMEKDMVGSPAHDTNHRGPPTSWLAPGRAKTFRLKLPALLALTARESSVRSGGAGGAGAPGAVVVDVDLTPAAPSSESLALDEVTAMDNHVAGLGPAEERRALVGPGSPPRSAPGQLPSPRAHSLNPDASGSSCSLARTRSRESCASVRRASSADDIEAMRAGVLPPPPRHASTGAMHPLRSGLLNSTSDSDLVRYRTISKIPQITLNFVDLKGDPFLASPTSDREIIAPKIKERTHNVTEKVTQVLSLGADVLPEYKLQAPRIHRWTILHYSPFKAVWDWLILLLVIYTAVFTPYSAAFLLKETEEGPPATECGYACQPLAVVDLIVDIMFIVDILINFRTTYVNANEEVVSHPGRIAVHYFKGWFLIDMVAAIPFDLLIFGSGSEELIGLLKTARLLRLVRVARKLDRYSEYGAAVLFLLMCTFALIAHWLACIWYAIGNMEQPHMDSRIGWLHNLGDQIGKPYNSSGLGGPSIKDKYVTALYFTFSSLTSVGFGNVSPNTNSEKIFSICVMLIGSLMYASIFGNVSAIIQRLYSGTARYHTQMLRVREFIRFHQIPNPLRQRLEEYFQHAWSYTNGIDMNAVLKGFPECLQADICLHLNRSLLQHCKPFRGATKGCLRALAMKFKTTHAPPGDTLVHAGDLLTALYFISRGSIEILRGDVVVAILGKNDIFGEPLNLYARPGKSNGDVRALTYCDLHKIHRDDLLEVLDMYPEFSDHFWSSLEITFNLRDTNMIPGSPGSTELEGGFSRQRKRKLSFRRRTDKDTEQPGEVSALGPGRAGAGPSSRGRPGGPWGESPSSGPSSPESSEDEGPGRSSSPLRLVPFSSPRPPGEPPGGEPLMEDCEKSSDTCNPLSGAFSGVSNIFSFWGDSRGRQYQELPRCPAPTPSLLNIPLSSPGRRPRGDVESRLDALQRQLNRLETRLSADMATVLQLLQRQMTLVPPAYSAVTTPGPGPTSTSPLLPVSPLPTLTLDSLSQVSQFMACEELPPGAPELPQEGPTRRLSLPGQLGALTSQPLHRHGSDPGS

SMILES | hERG current change (%, negative = inhibition) at 1uM
Cc1ccc(S(=O)(=O)N2CCN(C(=O)CCC(=O)N3CCc4ccccc43)CC2)cc1 | 3.11%
CCn1nc(C(C)C)cc1C(=O)N1CCCC(CO)(Cc2ccc(F)cc2F)C1 (stereo not drawn) | 5.81%
NCCCC[C@H]1CN=C(N)N1CCc1cccc2ccccc12 | 9.97%
COc1c(C)cc(Br)cc1C(=O)Nc1cccc(-c2nc3ncccc3o2)c1 | -7.42%
COc1ccc(CCn2c(=N)c(C(=O)NC3CCCC3)cc3c(=O)n4ccccc4nc32)cc1OC | -46.9%
CCOc1ccc(NC(=O)COc2ccc3c(c2)OCO3)cc1 | 7.57%
c1ccc(-c2cnnc(-c3ccccn3)n2)cc1 | 4.98%
O=C1C2CCCCN2C(=O)N1CCCCN1CCN(c2ccc(F)cc2)CC1 (stereo not drawn) | -7.05%
Cc1ccc(CN2CCN(Cc3ccc(-n4cccn4)cc3C)CC2CCO)cc1 (stereo not drawn) | -83.8%
CSc1ccc(/C=C(/NC(=O)c2ccccc2)C(=O)NCCN2CCOCC2)cc1 | -10.3%
C/C(CC(=O)Nc1ccc(N(C)C)cc1)=N\NC(=O)c1ccc(C(C)(C)C)cc1 | 15.5%
CCC(C)N=C1Sc2nc3ccc(C)cc3cc2CN1CCOC (stereo not drawn) | -60.4%
CC(c1ccccc1)C1CC(=O)N(CC(=O)O)C1=O (stereo not drawn) | 16.2%
Cc1cc(C)c2cc(CN(CCN3CCCC3)C(=O)Nc3ccc(F)cc3)c(=O)[nH]c2c1 | -57.9%
CCCOc1ccc(N2CC(C(=O)Nc3ccccc3C(=O)NC)CC2=O)cc1 (stereo not drawn) | -56.5%
CCOC(=O)CCc1c(C)nc2cc(-c3ccc(F)cc3)[nH]n2c1=O | 8.2%
COc1ccccc1C(=O)NC(=O)CSc1nncn1C | 18.2%
Cc1ccc(C)c(NC(=O)CCN2C(=O)c3ccccc3C2=O)c1 | 15.3%
COc1ccc(C(=O)C2CCCN(Cc3cccn3-c3nccs3)C2)cc1OC (stereo not drawn) | -90.2%

SMILES | hERG current change (%, negative = inhibition) at 1uM
Brc1ccc(-c2cn3c(n2)CCc2ccc4cccnc4c2-3)cc1 | 10.5%
O=C(CCN1CCN(S(=O)(=O)c2ccc(Cl)cc2)CC1)Nc1ccccc1F | 4.11%
COC(=O)CSc1nnc(CSc2nc(C)cc(C)n2)n1Cc1ccco1 | 11.5%
COc1ccc(CCN(C)C2CCCN(S(=O)(=O)N(C)C)C2)cc1OC (stereo not drawn) | 8.71%
CCC(C)NCCCCOc1ccc(Br)cc1.O=C(O)C(=O)O (stereo not drawn) | -0.232%
Cc1ccc(C(=O)N/C(=C/c2ccc(C(C)C)cc2)C(=O)NCCCN2CCOCC2)cc1 | -22%
Cc1ccc(-c2ccc(/C=C3\SC(N4CCOCC4)=NC3=O)o2)cc1 | -54.6%
CC12CN3CC(C)(CN(C1)C3c1ccccc1)C2O (stereo not drawn) | 9.98%
CCOC(=O)C1(Cc2cccc(F)c2)CCN(CCCn2cccn2)CC1 | -51.2%
CCN(CC)S(=O)(=O)c1ccc(S(=O)(=O)N2CCN(CCC#N)CC2)cc1 | 8.96%
Cn1c(SCCCC(=O)c2ccccc2)nnc1-c1ccncc1 | -24.9%
COc1ccc(C(=O)N2CCC(C(=O)c3c(C)cc(C)cc3C)CC2)cc1 | -8.27%
CC(CCN1C(Nc2ccccc2)=NC[C@@H]1Cc1ccccc1)c1ccccc1 (stereo partly drawn) | -52.7%
COC(=O)c1ccc(NC(=O)CCN2CCCCC2)cc1.Cl | -51%
CCOCCCn1c(=NC(C)=O)c(C#N)cc2c(=O)n3cccc(C)c3nc21 | -7.46%
CN(CCc1ccccn1)Cc1ccc(Cl)cc1 | -24.6%
COc1ccc(OCCSc2nc(C)c(Cc3ccccc3)c(=O)[nH]2)cc1 | 7.38%
NC(=O)c1ccc(NC(=O)CCC(=O)c2cccs2)cc1 | 9.21%
OCCC1CN(Cc2cccc3c2OCO3)CCN1Cc1ccccc1 (stereo not drawn) | 7.11%

SMILES | hERG current change (%, negative = inhibition) at 1uM
Cc1ccc2c(c1)NC(=O)C(CC(=O)NCCCN1CCc3ccccc3C1)O2 (stereo not drawn) | -58.5%
Cl.OC(COC(c1ccc(Cl)cc1)c1ccc(Cl)cc1)CN1CCN(c2ccccn2)CC1 (stereo not drawn) | -79.7%
CCNS(=O)(=O)c1ccc(CCC(=O)N2CCN(c3cc(Cl)ccc3C)CC2)cc1 | 12.4%
CC(=O)c1cccc(-n2nnnc2SCC(=O)Nc2cc(C)on2)c1 | 12.1%
CCCCn1c(NC(=O)c2ccc(Br)o2)c(C(=O)OCC)c2nc3ccccc3nc21 | -17.9%
O=C(c1ccc(OC2CCN(Cc3ccc(F)cc3)CC2)cc1)N1CCCC1 | 7.68%
Br.CCCCN1C2=NCCCN2c2ccccc21 | -6.43%
O=C(O)C(=O)O.c1ccc(-c2ccccc2OCCOCCN2CCCCC2)cc1 | -18.9%
Cc1ccc2nc(SCC(=O)NCc3ccco3)nc(=O)n2c1 | 11.3%
O=C(NCCN1CCOCC1)c1ccc(CS(=O)(=O)c2ccc(Br)cc2)o1 | -0.189%
N#Cc1nc(COc2cccc(Cl)c2)oc1NCc1ccco1 | -1.39%
CCC1CCCN1Cn1cnc2c([nH]c3ccccc32)c1=O (stereo not drawn) | -45.7%
Cc1nn(C)c(Cl)c1CN1CCCC(C(=O)Nc2cccc(-n3cccn3)c2)C1 (stereo not drawn) | -3.6%
O=C(ON=C1CCN(c2ccc([N+](=O)[O-])cc2)CC1)c1ccccc1 | -26%
COc1ccccc1NC(=O)CSc1nnc(C2CCCCC2)n1-c1ccccc1 | 2.23%
O=[N+]([O-])c1ccc(CN2CCN(Cc3c[nH]c4ccccc34)CC2)cc1 | -73.7%
CCOc1ccc(-c2nc(CN3CCCC(C(=O)N4CCOCC4)C3)c(C)o2)cc1 (stereo not drawn) | -5.79%
O=C(CCC(=O)N1CCOc2ccc(Cl)cc21)NCCCN1CCN(c2ccccc2F)CC1 | -22.2%
CCCC(=O)NC(=S)Nc1ccc(NC(=O)c2cccs2)cc1 | -3.11%
